Shown are actives, neighbours in structure and some others; about 6.3% of the full set was active somewhere.
Autofluor 339 = intrinsic fluorescence of library compounds, ex339/em460 – biochemical, MLSMR library, data from DPM-DC assay, artefact control, profiling panel; compound autofluorescence, ex339/em460 nm, NADH buffer; active compounds read high; 1 = no-compound wells, NADH background; fluorescence fold increase at 10 µM; AID 709, 2007; 65,000 tested, 5.5% active;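 active = at 10 µM, mean starting fluorescence two-fold or more over control wells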;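 note: signal is the first read of a kinetic run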
NADH coupling = inhibitors of PK/LDH coupling enzymes, profiling panel, artefact control, biochemical, MLSMR library; coupled PK/LDH NADH assays, four targets; IC50, µM (top dose mostly 10 µM); 65,000 tested, 0.02% active; AID 774, 2007;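 active = single-dose screening hits from any of four coupled enzyme assays that gave an IC50 when retested across doses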;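 note: the DPM-DC format reads NADH fluorescence rather than 340 nm absorbance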
Spn PMK inh = S. pneumoniae PMK inhibitors, primary screen, biochemical, mevalonate pathway, pilot trial included. phosphomevalonate kinase (Streptococcus pneumoniae D39). purified PMK, PK/LDH-coupled NADH absorbance 340 nm. inhibition, % at 10 µM. 65,000 tested, 0.49% active;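 active = top-ranked compounds by inhibition in the single 10 µM screen, taking a fixed number of the strongest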
DPM-DC inhibit = S. pneumoniae DPM-DC inhibitors, primary screen, biochemical, PK/LDH-coupled NADH fluorescence. diphosphomevalonate decarboxylase (Streptococcus pneumoniae D39). purified DPM-DC. calls only at 10 µM. 65,000 tested, 0.49% active. AID 556, 2006;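 active = the 320 compounds with the highest percent inhibition in the single-dose primary screen, excluding strongly autofluorescent ones, cut at about 32% in these data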;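 note: kinetic rate of NADH fluorescence loss reporting ADP formed by the decarboxylase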
A340 absorber = compound light absorbance at 340 nm, profiling panel, artefact control, biochemical, MLSMR library, data from PS, PMK, MK assays | fold change at 10 µM | compound absorbance at 340 nm, fold over control | 65,000 tested, under 10 active;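 active = at 10 µM dose, initial 340 nm absorbance at least 2 fold that of control wells; inactive = change under 2 fold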;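 note: initial absorbance extrapolated from kinetic A340 decline of NADH oxidation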
MK inhibit = S. pneumoniae MK inhibitors, primary screen, biochemical, PK/LDH-coupled NADH absorbance; AID 555, 2006; mevalonate kinase [Streptococcus pneumoniae D39]; inhibition, % at 10 µM; purified MK, PK/LDH-coupled NADH absorbance 340 nm; 65,000 tested, 0.48% active;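 active = ranked among the strongest by inhibition in the single 10 µM screen, a fixed top-ranked set picked for dose follow-up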
A number is an active result; i = inactive; nt = no result shown; + = active, no number.

SMILES | Autofluor 339 | NADH coupling | Spn PMK inh | DPM-DC inhibit | A340 absorber | MK inhibit
CN(C)C(=O)CSc1nnc(-c2cc(-c3cccs3)nc3ccccc23)o1 | 4.92 | i | i | nt | i | i
COc1ccc(-c2cc(C(F)(F)F)nc(SCC(=O)N3CCOCC3)n2)cc1OC | 2.35 | i | i | i | i | i
COc1ccc2c(c1)[nH]c1c(=O)n(CCN3CCCC3)cnc12 | i | i | i | i | i | i
O=C(CSc1nc2ccccc2[nH]1)NCCN1CCCCC1 | i | i | i | i | i | i
O=C(CN1C(=O)C2(OCCO2)c2ccccc21)c1ccc(Br)cc1 | i | i | i | i | i | i
CCC(=O)Nc1c(C#N)c2nc3ccccc3nc2n1C1CCCCC1 | 2.3 | i | i | nt | i | nt
COC(=O)C1=C(C)NC2=C(C(=O)CC(C)(C)C2)C1c1cccc(C)n1 (stereo not given) | 3.68 | i | i | nt | i | i
CCc1cc2c(NCC3CCCO3)ncnc2s1 (stereo not given) | i | i | i | i | i | i
COc1cc2c(cc1OC)-c1cc(OCc3cccnc3)nc(=O)n1CC2 | 2.9 | i | i | nt | i | i
CCOC(=O)c1[nH]c2ccc(OC)cc2c1NC(=O)CN1CCSCC1 | 3.9 | i | i | nt | i | i
Cc1c(NC(=O)c2ccc3c(c2)OCO3)cccc1-c1nc2ccccc2o1 | i | i | i | i | i | i
CCOc1ccc(-c2nc(C#N)c(N3CCCCCC3)o2)cc1 | 2.43 | i | i | nt | i | i
CCN(CC)C(=O)c1sc2nc(-c3ccccn3)[nH]c(=O)c2c1C | 3.4 | i | i | + | i | i
O=C(COC(=O)c1ccccc1NC(=O)c1ccco1)NCCC1=CCCCC1 | 2.03 | i | i | nt | i | i
O=C(O)CCc1ccc(-c2ccccc2)n1CC1CCCO1 (stereo not given) | 4 | i | i | nt | i | i
CCN(CC)CCCN1C(=O)C(=O)/C(=C(/O)c2ccc(OC)c(Cl)c2)C1c1ccco1 (stereo not given) | i | i | i | i | i | i
CCCC(=O)C1=C(O)C(C(=O)OC)C(C)(C)CC1=Nc1ccncc1 (stereo not given) | i | i | i | i | i | i
CN1c2cccc3cccc(c23)N(C)C1(C)C | 3.66 | i | i | nt | i | i
COc1cc(/C=N/n2nnnc2N)ccc1O | i | i | i | i | i | i
CCCCn1c(NC(=O)c2ccccc2)c(C#N)c2nc3ccccc3nc21 | 3.8 | i | i | nt | i | i
CC(=O)Oc1c(Cl)c(N2CCOCC2)c(OC(C)=O)c2ccccc12 | i | i | i | i | i | i
Cn1c(=O)c2c(SCC(=O)NCc3ccco3)nc(CC(C)(C)C)nc2n(C)c1=O | i | i | i | i | i | i
COc1cc2nc(-c3cccs3)oc(=O)c2cc1OC | i | i | i | i | i | i
Cn1c(=O)n(Cc2ccccc2)c(=O)c2c1nc(NCC1CCCO1)n2Cc1ccccc1 (stereo not given) | i | i | i | i | i | i
COC(=O)c1[nH]c2cc(OC)ccc2c1N | 3.77 | i | i | nt | i | i
SMILES | Autofluor 339 | NADH coupling | Spn PMK inh | DPM-DC inhibit | A340 absorber | MK inhibit
Cc1ccc(-n2c(CSc3nc(C)cc(C)n3)nnc2SCC(=O)NCc2ccco2)cc1 | i | i | 26.0 | i | i | i
O=c1c2cc(N3CCOCC3)ccc2[nH]c(=S)n1CC1CCCO1 (stereo not given) | 3.95 | i | i | i | i | i
COCCN(CCOC)Cc1c(C)[nH]c2ccccc2c1=O | i | i | i | i | i | i
Cc1ccc(S(=O)(=O)NCC(c2cccnc2)N(C)C)cc1 (stereo not given) | i | i | i | i | i | i
COC(=O)c1cc2c([nH]c3ccccc32)c(C)n1 | 4.84 | i | i | nt | i | i
CC(=O)Nc1nonc1-n1nnc(C(=O)NCc2ccccc2)c1C | i | i | i | i | i | i
COc1cc2c(cc1OC)-c1cc(N3CCCCCC3)nc(=O)n1CC2 | 2.5 | i | i | i | i | i
CCc1cc(=O)oc2cc(OCC(=O)O)c(Cl)cc12 | 2.36 | i | i | i | i | i
COc1cc2cc(CN(C(=O)NC3CCCCC3)C3CCCC3)c(=O)[nH]c2cc1OC | 3.9 | i | i | nt | i | i
CC1(C)CC(C)(O)P(=O)(c2ccccc2)O1 (stereo not given) | i | i | 30.0 | i | i | i
CCN(C(=O)COc1cc(=O)n(C)c2ccccc12)c1cccc(Cl)c1 | i | i | i | i | i | i
COc1ccc(-n2c(Cc3cccn3C)nnc2SCC(=O)Nc2ccc3c(c2)OCO3)cc1 | i | i | i | i | i | i
COc1ccc(Cl)cc1C(=O)Nc1ccccc1N1CCN(C(=O)C(C)C)CC1 | i | i | i | i | i | i
Cc1ccc(Cn2c(=N)c(C(=O)NCc3ccco3)cc3c(=O)n4ccccc4nc32)cc1 | i | i | i | i | i | i
CCOC(=O)c1snc2c(=O)[nH]cnc12 | 3.73 | i | i | nt | i | i
CC1=CC(c2ccccc2)n2nc(NS(=O)(=O)c3ccc(C)cc3)nc2N1 (stereo not given) | 2.23 | i | i | nt | i | i
CCc1nnc(NC(=O)CSc2nnc(Cc3ccccc3)n2Cc2ccccc2)s1 | i | i | i | i | i | i
OC(COc1ccc(C2C=CCC2)cc1)CN1CCCCC1 (stereo not given) | i | i | i | i | i | i
O=C(C1CCN(S(=O)(=O)c2ccc(Br)s2)CC1)N1CCc2ccccc21 | i | i | i | i | i | i
Cc1sc2c(c1C)CN(Cc1ccco1)CN2C(=O)c1ccccc1 | i | i | i | i | i | i
CCOC(=O)c1[nH]c2ccccc2c1NC(=O)CC(C)(C)C | i | i | i | i | i | i
CC(=O)N(Cc1cccnc1)Cc1cc2ccc(C)cc2[nH]c1=O | i | i | i | i | i | i
C=CCn1c(NC(=O)c2ccccc2)c(C#N)c2nc3ccccc3nc21 | 2.1 | i | i | nt | i | i
CCOCC(=O)Nc1cc(-c2cn3cccnc3n2)ccc1C | 5.3 | i | i | nt | i | i
Cc1ccc(S(=O)(=O)c2c(N)n(NC(=O)C3CC3)c3nc4ccccc4nc23)cc1 | 3.8 | i | i | nt | i | i
SMILES | Autofluor 339 | NADH coupling | Spn PMK inh | DPM-DC inhibit | A340 absorber | MK inhibit
O=C(OCC1CC(c2ccccn2)=NO1)c1ccc(Br)cc1 (stereo not given) | i | i | i | i | i | i
FC(F)(F)c1cc(-c2ccco2)nc(-n2nnc3ccccc32)n1 | 2.39 | i | i | + | i | i
CCCCC(CC)Cn1c(N)c(C#N)c2nc3ccccc3nc21 (stereo not given) | 5 | i | i | nt | i | i
COc1ccc(NC(=O)N(C2CCCCC2)C(C)c2cccnc2)c(OC)c1 (stereo not given) | i | i | i | i | i | i
COc1cccc(N2CCN(C3CC(=O)N(c4ccc(F)c(Cl)c4)C3=O)CC2)c1 (stereo not given) | i | i | i | i | i | i
O=C(COc1ccc(Cl)cc1)Nc1ccccc1N1CCOCC1 | i | i | i | i | i | i

Screening data from PubChem BioAssay.
